Measured potencies and affinities stand elsewhere. Active and inactive are the calls of the source.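 Rule for the calls: active = every repeat run showing a signal drop whose fitted half-maximal concentration is at most twice the top tested concentration; inconclusive = repeat runs disagree, or flat partial drop, or poor fit; inactive = the rest.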
Test: HEK293T cytotoxicity, dose response, cytotoxicity control for miR-122 modulator project, cell-based, activator set, cherry-pick (AID 720690);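 note: 0% = neutral control wells and -100% = MG132 cytotoxic control wells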
Settings: HEK293T viability, CellTiter-Glo luminescence, 48 h; series mostly up to 26 µM; activity change, negative = cytotoxicity: at the top concentration

| SMILES | activity change, negative = cytotoxicity |
| --- | --- |
| O=C(C1CC1)N(CCN(C(=O)C1CC1)c1ccccc1)c1ccccc1 | -9.34% (inactive) |
| COc1ccc(CNC(=O)C[C@H]2CC[C@H]3[C@H](COc4ccc(NC(=O)C(C)C)cc4C(=O)N3C)O2)cc1 | -5.37% (inactive) |
| CN1C(=O)c2cc(NC(=O)c3ccccc3F)ccc2OC[C@H]2O[C@H](CC(=O)NCc3ccc4c(c3)OCO4)CC[C@@H]21 | -17% (inactive) |
| CN(C)CCCNC(=O)C[C@H]1CC[C@H]2[C@H](COc3ccc(NC(=O)NC4CCCC4)cc3C(=O)N2C)O1 | 3.63% (inactive) |
| Cc1cc(C(C)(C)C)cc(S(=O)(=O)NCCc2ccncc2)c1C | 3.39% (inactive) |
| CC(=O)N1[C@H](CNC(=O)C2CC2)[C@H](c2ccc(-c3cccc(F)c3)cc2)[C@@H]1CO | -11.7% (inactive) |
| C/C=C/c1ccc([C@H]2[C@H](CO)N[C@H]2CN(CC(C)C)C(=O)c2ccccn2)cc1 | -12.9% (inactive) |
| COc1cccc(NC(=O)C[C@@H]2CC[C@@H]3[C@@H](COc4ccc(NS(=O)(=O)c5cccc(F)c5)cc4C(=O)N3C)O2)c1 | -6.79% [at 23.5 µM] (inactive) |
| Cc1cc2[nH]c3c4ccccc4nc(C)c3c2cc1C | -37.8% [at 12 µM] (inactive) |
| C[C@@H]1CN([C@H](C)CO)S(=O)(=O)c2ccc(C#CC3CC3)cc2O[C@@H]1CN(C)C(=O)c1cccc(F)c1 | -31.4% (inactive) |
| C/C=C/c1ccc2c(c1)O[C@H](CN(C)C(=O)Cc1cccnc1)[C@H](C)CN([C@H](C)CO)S2(=O)=O | -6.67% (inactive) |
| CCC(=O)N1[C@@H](CO)[C@H](c2ccccc2)[C@@H]1CN(C(C)C)S(C)(=O)=O | 0.504% (inactive) |
| COCC(=O)N(C)C[C@@H]1[C@H](c2ccc(-c3ccccc3)cc2)[C@@H](CO)N1C(C)=O | -14.3% (inactive) |

From PubChem BioAssay AID720690 (Broad Institute, 2013)
